Drawing on PubChem BioAssay (NCI), this text covers growth for nine compounds.

Test systems include SR leukemia; RPMI-8226 leukemia; OVCAR-8 ovarian; OVCAR-5 ovarian; OVCAR-4 ovarian; IGROV1 ovarian; HS 578T breast; NCI/ADR-RES ovarian; T-47D breast; BT-549 breast; MDA-MB-435 melanoma; SW-620 colon; MCF7 breast; HCT-116 colon; HCC-2998 colon; KM12 colon; SK-OV-3 ovarian; OVCAR-3 ovarian.
Common to all, as to assay: NCI-60 one-dose screen, 48 h (100 = growth as untreated, 0 = no growth, -100 = all killed)
Conditions in all cases: 10 µM unless noted

Compounds without any hit were thinned out: in the full panel of roughly 83,000, 20% have a hit.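 For each line, cells grew in 96-well plates with the test compound present at a single concentration for 48 hours.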 Unmarked numbers belong to inactive results. The source made the active and inactive calls. Rule for the calls: active = growth percent below 10; inactive = the rest.

Take `CC1CCc2c(sc3nc(SCC(=O)N/N=C/c4cccc(O)c4O)n(-c4ccccc4)c(=O)c23)C1` (centres undefined): the growth in the assay on SR leukemia is 81%; in the assay with RPMI-8226 leukemia it was 89.1%; in the assay with OVCAR-8 ovarian it was 90.6%; in the assay on OVCAR-5 ovarian, 93.6%; in the assay on OVCAR-4 ovarian, 84.7%; in the assay with IGROV1 ovarian, 92.9%. Besides, the growth with HS 578T breast was 95.8%; with NCI/ADR-RES ovarian it was 89.1%; in the assay on T-47D breast, 74.5%; in the assay on BT-549 breast it was 127%; in the assay on MDA-MB-435 melanoma, 88.4%; in the assay on SW-620 colon, 85.4%. Also, the growth in the assay on MCF7 breast is 88.3%; in the assay on HCT-116 colon, 85.8%; in the assay with HCC-2998 colon, 104%; in the assay with KM12 colon it was 88.9%.
`O=[N+]([O-])c1ccc(-c2nnc(SCc3ccc(O)c4ncccc34)n2-c2ccccc2)cc1`: the growth was 40.6% with SR leukemia; 17.8% in the assay with RPMI-8226 leukemia; 17.9% with OVCAR-8 ovarian; 73.9% with OVCAR-5 ovarian; 30.6% with SK-OV-3 ovarian; 30.6% in the assay with IGROV1 ovarian. Further, the growth in the assay with OVCAR-3 ovarian was 30.5%; in the assay on HS 578T breast, 5.1% (active); in the assay with NCI/ADR-RES ovarian, 69%; with T-47D breast, 24.1%; in the assay on BT-549 breast, 20%; in the assay with MDA-MB-435 melanoma, 14%. The growth was 18.6% with SW-620 colon; 11.4% in the assay on MCF7 breast; 12.4% with HCT-116 colon; 41.9% with HCC-2998 colon; 19.2% in the assay on KM12 colon.
`COc1ccc(-c2nc(SCCC(C)C)nc(N/N=C\c3ccc(O)cc3)c2C#N)cc1`: the growth in the assay on SR leukemia was 25.5%; in the assay with RPMI-8226 leukemia it was 42.7%; with OVCAR-8 ovarian it was 47.6%; in the assay on OVCAR-5 ovarian it was 101%; with OVCAR-4 ovarian it was 74.9%; in the assay with IGROV1 ovarian, 68.5%. Moreover, the growth with HS 578T breast is 67%; in the assay on NCI/ADR-RES ovarian it was 55.1%; with T-47D breast, 76.7%; in the assay with BT-549 breast, 67.5%; in the assay on MDA-MB-435 melanoma it was 49.5%; with SW-620 colon, 54.1%. Besides, the values for the growth in the assay on MCF7 breast, in the assay with HCT-116 colon and in the assay with KM12 colon were 40.3%, 39.6% and 67%, respectively.
Consider `O=C(CN1C(=O)CSC1=O)Nc1ccc(C(=O)/C=C/c2cc3ccccc3nc2Cl)cc1`, for which the growth in the assay on SR leukemia is 36.7%; in the assay on RPMI-8226 leukemia, -13.2% (active); with OVCAR-8 ovarian, 77.7%; in the assay on OVCAR-5 ovarian it was 101%; in the assay on OVCAR-4 ovarian it was 46.4%; in the assay on OVCAR-3 ovarian it was 87.4%. Moreover, the growth in the assay on HS 578T breast was 82.7%; in the assay on NCI/ADR-RES ovarian, 89.5%; with T-47D breast it was 58.7%; in the assay with BT-549 breast, 66.1%; in the assay with MDA-MB-435 melanoma it was 25.6%; with SW-620 colon it was 95.6%. For the same compound, the growth with MCF7 breast is 12.5%; in the assay on HCT-116 colon, -45.5% (active); in the assay on HCC-2998 colon it was 82.1%; with KM12 colon, 62.2%.
On to `CCOC(=O)c1c(NCC(=O)Nc2ccc(Br)cc2)sc2c1CCCC2`, for which the growth with SR leukemia is 43.8%; with RPMI-8226 leukemia, 27%; in the assay with OVCAR-8 ovarian, 36.5%; in the assay on OVCAR-5 ovarian, 27.2%; in the assay with SK-OV-3 ovarian, 66.9%; in the assay with IGROV1 ovarian, 22%. The growth was 10.3% in the assay with OVCAR-3 ovarian; 57.5% in the assay on HS 578T breast; 25.2% in the assay on NCI/ADR-RES ovarian; 30.9% in the assay on T-47D breast; 23.9% with BT-549 breast; 42.9% with MDA-MB-435 melanoma. The growth in the assay with SW-620 colon was 8.98% (active); in the assay with MCF7 breast it was 11.9%; in the assay on HCT-116 colon it was 7.99% (active); with HCC-2998 colon, 67.9%; with KM12 colon, 70.2%.
As for `COc1cc(/C=N/n2cnc3oc(-c4ccccc4)cc3c2=N)cc(CN2CCN(C)CC2)c1O`, the growth was 35.2% with SR leukemia; 95.8% with RPMI-8226 leukemia; 93.9% in the assay with OVCAR-8 ovarian; 105% in the assay on OVCAR-5 ovarian; 97.7% in the assay with OVCAR-4 ovarian; 61.7% in the assay on IGROV1 ovarian. Besides, the growth is 110% with OVCAR-3 ovarian; 68% in the assay with HS 578T breast; 98.7% in the assay with NCI/ADR-RES ovarian; 99.4% in the assay on T-47D breast; 120% in the assay with BT-549 breast; 98.6% in the assay with MDA-MB-435 melanoma. For the same compound, the growth is 101% with SW-620 colon; 89.3% in the assay on MCF7 breast; 80.6% in the assay with HCT-116 colon; 108% with HCC-2998 colon; 87.2% in the assay with KM12 colon.
Take `O=C1c2c(c3c4cc(Br)ccc4[nH]c3c3ccc4ccccc4c23)C(=O)N1CCN1CCCCC1`: the growth in the assay with SR leukemia is -21.6% (active); in the assay on RPMI-8226 leukemia, -36.5% (active); in the assay on OVCAR-8 ovarian, -51.8% (active); in the assay with OVCAR-5 ovarian, 99.8%; with OVCAR-4 ovarian, 95.2%; in the assay on IGROV1 ovarian it was 59.8%. Also, the growth was 104% in the assay with HS 578T breast; 6.23% (active) with NCI/ADR-RES ovarian; 43.3% in the assay with T-47D breast; 91% with BT-549 breast; -41.8% (active) with MDA-MB-435 melanoma; 10.5% in the assay on SW-620 colon. Also, the results for the growth in the assay on MCF7 breast, in the assay with HCT-116 colon and with HCC-2998 colon were -35.6% (active), -61.8% (active) and 2.69% (active), respectively.
`CCn1c2ccc(/C=N/OCCCN(C)C)cc2c2cc(/C=N/OCCCN(C)C)ccc21`: the growth in the assay with SR leukemia was -40.8% (active); in the assay with RPMI-8226 leukemia, -15.9% (active); in the assay with OVCAR-8 ovarian it was -5.7% (active); with OVCAR-5 ovarian, 31.1%; with OVCAR-4 ovarian it was 52.7%; in the assay on IGROV1 ovarian, -52.8% (active). The growth in the assay with HS 578T breast is 73.8%; with NCI/ADR-RES ovarian, 9.38% (active); in the assay on T-47D breast, 105%; with BT-549 breast, 60.9%; in the assay on MDA-MB-435 melanoma, -48.9% (active); with SW-620 colon, -47.3% (active). In addition, the growth with MCF7 breast was -92% (active); with HCT-116 colon, -72.2% (active); in the assay on HCC-2998 colon, -49.4% (active); in the assay on KM12 colon, 17.1%.
For `CC(C)=CCC[C@](C)(O)[C@H]1CC[C@]2(C)[C@@H]1CC[C@@H]1[C@@]3(C)CCC(NC(=O)c4ccccc4C(=O)O)C(C)(C)[C@@H]3CC[C@]12C` (some centres undefined), the growth was 86.9% with SR leukemia; 90.9% in the assay on RPMI-8226 leukemia; 96.3% in the assay on OVCAR-8 ovarian; 94.9% with OVCAR-5 ovarian; 105% in the assay with OVCAR-4 ovarian; 102% in the assay on IGROV1 ovarian. For the same compound, the growth in the assay with HS 578T breast is 89.2%; in the assay with NCI/ADR-RES ovarian, 98.3%; with T-47D breast, 79.4%; with BT-549 breast, 113%; in the assay on MDA-MB-435 melanoma it was 51.2%; with SW-620 colon it was 91%. Moreover, the growth in the assay on MCF7 breast is 73%; in the assay on HCT-116 colon, 86.9%; with KM12 colon, 87.9%.
